# ANO1 activ = activators or potentiators of mouse TMEM16A chloride channel | HEK293 TMEM16A/YFP-H148Q/I152L, iodide quench fluorescence; stronger effect = lower value | AID 623877 | Q8BHY3 | B-score at 10 µM | 0.3% of 340,000 active;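 active = fluorescence-ratio B-score plate-corrected deviation score at least 3 library SD below zero, with starting fluorescence score within 5 deviations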;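 also: channel opened by trigger with iodide after compound preincubation; score built on the fluorescence ratio of max minus min over baseline; more negative score means more quench and so TMEM16A activation or potentiation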
# Kir21 block = Kir2.1 (mouse) channel inhibition | 0.85% of 310,000 active | HEK293-Kir2.1, FluxOR thallium flux fluorescence; stronger effect = lower value | AID 1672 | B-score at 10 µM;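 active = fluorescence ratio B-score at or below minus 3 SD of library scores, with starting-brightness B-score within 2 SD, cut at about -4.2 in these data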;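 also: channel flux triggered by added potassium and thallium sulfate stimulus; B-score of peak minus minimum fluorescence over baseline after thallium stimulus; more negative B-score means stronger Kir2.1 block with less thallium influx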
# KCNK3 block = human KCNK3 channel inhibition, primary screen | CHO-KCNK3 thallium flux, FluxOR fluorescence; stronger effect = lower value | B-score at 10 µM | 0.84% of 340,000 active | AID 602410;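 active = B-score under library mean minus 4 SD, starting fluorescence ratio at most library mean plus 5 SD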;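 also: more negative B-score means stronger inhibition of thallium flux through KCNK3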
# Target sequence (O14649 whole entry, looked up): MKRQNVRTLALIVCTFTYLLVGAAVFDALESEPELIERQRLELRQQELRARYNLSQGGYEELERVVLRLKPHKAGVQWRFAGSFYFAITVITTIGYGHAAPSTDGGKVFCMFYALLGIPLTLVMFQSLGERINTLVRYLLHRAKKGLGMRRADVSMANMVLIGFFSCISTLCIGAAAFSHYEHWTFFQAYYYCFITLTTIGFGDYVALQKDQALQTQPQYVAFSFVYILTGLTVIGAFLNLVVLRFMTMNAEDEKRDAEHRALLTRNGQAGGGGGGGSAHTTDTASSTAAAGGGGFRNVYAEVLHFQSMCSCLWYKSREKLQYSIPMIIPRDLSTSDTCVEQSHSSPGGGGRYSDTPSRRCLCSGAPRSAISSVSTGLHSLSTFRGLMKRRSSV
# KCNK9 block = human KCNK9 channel inhibition; 1.2% of 310,000 active; B-score at 10 µM; Q9NPC2; AID 488922; HEK293 KCNK9, FluxOR thallium flux fluorescence; stronger effect = lower value;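 active = ratio B-score over 3 SD below the library mean, with starting fluorescence within 5 SD of its mean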;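 also: negative B-score means less thallium flux so channel inhibition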
# TMEM16A inh = blocks the mouse calcium-activated chloride channel TMEM16A | HEK293 TMEM16A/YFP iodide influx fluorescence, ionomycin | 1.2% of 310,000 active | normalized B-score (activity score, 25-100; higher = stronger inhibition) at 10 µM | Q8BHY3;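 active = ratio plate-corrected score three or more library SD toward inhibition, starting fluorescence score within five deviations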;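 also: score derived from kinetic fluorescence span divided by baseline fluorescence per well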
# KCNK9 inh conf = confirmation of human KCNK9 potassium channel inhibitors; shares compounds with KCNK9 block; HEK293 KCNK9 cells, FluxOR thallium flux fluorescence; inhibition, % at 10 µM; 43% of 4,900 active;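 active = thallium signal inhibited by more than 5 SD of the compound-free buffer control wells, on both duplicate plates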
# Kir2-1 spec = selectivity of KCNK9 modulators against mouse Kir2.1; inhibition, % at 10 µM; shares compounds with KCNK9 block; 4% of 4,900 active; Kir2.1 cells, FluxOR thallium flux fluorescence; AID 492993;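 active = thallium signal drop more than 5 SD beyond the mean of the no-compound control wells, seen in both duplicate plates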;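 also: signal is fluorescence rise after thallium addition divided by baseline fluorescence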
# KCNK9 uninduced = non-induced cell nonspecific activity of KCNK9 modulators | shares compounds with KCNK9 block | non-induced KCNK9-HEK293, FluxOR thallium flux | inhibition, % at 10 µM | 40% of 4,900 active | AID 492997;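 active = thallium signal drop beyond 5 SD of the untreated control mean, on both duplicate plates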
# Numbers stand for hits; – = inactive; · = no result given. Only some compounds are listed: those with a hit (about 3.5% of all), similar ones and a draw of the others.
SMILES,ANO1 activ,Kir21 block,KCNK3 block,KCNK9 block,TMEM16A inh,KCNK9 inh conf,Kir2-1 spec,KCNK9 uninduced
C=CCSc1nnc(CCCCCN2C(=O)c3cccc4cccc(c34)C2=O)o1,–,–,–,–,–,–,35%,–
CCN(CC)CCNC(=S)Nc1ccc2nc(N3CCCC3)cc(C)c2c1,–,–,–,-9.4,–,–,–,–
Cc1ccc(S(=O)(=O)N/N=C/c2ccc(OS(=O)(=O)c3ccc(C)c([N+](=O)[O-])c3)cc2)cc1,–,–,–,–,–,–,–,–
CC(C)(C)C1CCC(=NNC(=O)C(=O)NC2CCCCC2)CC1 (configuration not stated),–,–,–,–,–,·,·,·
O/N=C/c1cc(Br)ccc1OCc1cccc(F)c1,–,–,–,-8.9,–,46%,–,34%
Cc1ccc(SCC(=O)N2CCN(S(=O)(=O)c3cccs3)CC2)cc1,–,·,–,·,·,·,·,·
NC(=O)NOCc1ccccc1F,–,–,–,–,–,·,·,·
CC(C)(C)c1cc(C(F)(F)F)n2ncc(-c3ccccc3)c2n1,–,–,–,–,–,·,·,·
CCc1ccc(CN2CCC(Oc3ccc(C(=O)N4CCCC4)cc3)CC2)cc1,–,–,–,–,–,·,·,·
COc1ccc(-n2nc([N+](=O)[O-])c(=NCCc3cccc(C)c3)n2O)cc1,–,–,–,–,–,·,·,·
O=C(NC(=S)Nc1ccc2oc(=O)ccc2c1)c1cccc(Cl)c1,–,–,–,–,–,·,·,·
CCc1ccc(C(C)NC(=S)NCc2ccc(F)cc2)cc1 (configuration not stated),–,–,–,–,–,·,·,·
CC(C)OCCCNC(=O)C1CCN(S(=O)(=O)N2CCCC2)CC1,–,–,–,-8.1,–,–,–,–
CCn1c(SC)nnc1-c1sc2cc(Cl)ccc2c1Cl,–,–,–,-11,–,60%,–,36%
COc1cccc(Cn2cnc3c(NS(=O)(=O)c4cccc(Cl)c4Cl)c(C)c(C)cc32)c1,–,–,–,-13,–,72%,–,–
CC(C(=O)NC1CCCC1)N(C(=O)c1ccc(-c2ccccc2)[nH]1)c1ccccc1F (configuration not stated),–,–,–,–,–,–,–,–
CCN(C(=O)CSc1ncccc1C(=O)Oc1cccc([N+](=O)[O-])c1)c1cccc(C)c1,–,–,–,-19,–,52%,–,28%
CCOC(=O)n1c(=O)n(Cc2ccc(Cl)cc2Cl)c2ccccc21,–,–,–,-17.2,–,76.0%,–,–
O=C(Cn1c(=O)n(Cc2ccco2)c(=O)c2c3c(sc21)CCCCC3)Nc1ccccc1,–,–,–,–,–,–,–,34.0%
CCOc1ccc2[nH]c(=O)c(CN(Cc3cccs3)Cc3nnnn3C(C)(C)CC)cc2c1,–,–,-9.9,-9.7,–,34%,–,–
COc1ccc(N2Cc3cccc(C(=O)NC(C)CCc4ccco4)c3C2=O)cc1 (configuration not stated),–,–,-9.9,-16,–,57%,–,34%
Cc1ccc(C)c(NC(=O)CCc2c(C)nn(-c3ccc(N4CCCCC4)nn3)c2C)c1,–,–,–,–,–,·,·,·
CCOc1ccc(-c2nc(C#N)c(N3CCCCCC3)o2)cc1,–,–,–,-8.6,–,50%,–,40%
CNc1ncnc(Sc2ccc(Cl)cc2)c1[N+](=O)[O-],–,–,–,–,–,·,·,·
Cc1cccc(C)c1-n1c(C)cc(/C=N/NC(=O)CSc2ncccn2)c1C,–,–,–,-9.5,–,50%,–,28%
SMILES,ANO1 activ,Kir21 block,KCNK3 block,KCNK9 block,TMEM16A inh,KCNK9 inh conf,Kir2-1 spec,KCNK9 uninduced
O=S(=O)(c1ccccc1F)N1CCN(CCc2ccccc2)CC1,–,–,–,–,–,–,–,–
CC(C)CN1C(=S)SC(C)(C)C1n1oc(=O)n(-c2ccccc2)c1=O (configuration not stated),–,–,–,–,–,–,–,–
O=C(NCCc1ccccc1)c1cccs1,–,–,–,–,–,·,·,·
CCCCC(CC)CO (configuration not stated),–,·,–,·,·,·,·,·
C#CCOCCOCCOCCNc1nc(N2CCN(C(=O)CCCCCCCCCCNC(=O)[C@H](CCCCN)n3cc(CCO)nn3)CC2)nc(N2CCN(C(=O)CCCCCCCCCCNC(=O)[C@@H]([C@H](C)O)n3cc(C)nn3)CC2)n1,–,·,–,·,–,·,·,·
CC(C)c1ccc2oc(=O)cc(CN3CCCCC3)c2c1,·,–,–,–,–,·,·,·
O=C(NCc1ccccc1)c1onc(CSc2ccc(F)cc2)c1C(=O)NCc1ccccc1,–,–,–,–,–,–,–,–
COc1ccc(S(=O)(=O)CC(O)CN2CCCC2=O)cc1 (configuration not stated),–,–,–,–,–,·,·,·
COC(=O)C1=NN(C(=O)c2cccc(Br)c2)C(O)(c2ccc(Cl)cc2)C1 (configuration not stated),–,–,–,–,–,–,–,–
O=C(c1ccco1)N1CCN(Cc2nnnn2C2CCCCC2)CC1,–,–,–,–,–,·,·,·
Cc1[nH]c2ccccc2c1/C=N/NC(=O)c1cc(-c2cccs2)[nH]n1,–,–,–,-10,–,–,–,–
O=S(=O)(c1cccc2cccnc12)N1CCN(Cc2ccc3c(c2)OCO3)CC1,–,–,–,–,–,–,–,–
Cc1ccc2c(c1)N(C(=O)NC1CCCCC1)C(C)(C)CC2C (configuration not stated),–,–,–,–,–,–,–,–
O=C(/C=C/c1ccco1)Oc1cc(Br)cc(/C=N/NC(=O)c2ccccc2O)c1,–,–,–,-14,–,76%,–,38%
O=C(CCSCc1ccccc1Cl)NCc1cccs1,–,–,–,–,–,–,–,–
COc1ccccc1-n1cnnc1SCc1csc(-c2ccccc2)n1,–,·,–,·,–,·,·,·
Cc1ccc(NC(=S)NNC(=O)C2CC2c2ccc(C)cc2)cc1 (configuration not stated),–,–,–,–,–,·,·,·
COC(=O)c1cc(=O)n(Cc2ccc(OC)cc2)c(=NCc2ccc(OC)cc2)s1,–,–,–,–,–,–,–,–
N/C(CSc1ccc(Cl)cc1)=N\NC(=O)c1ccncc1,–,–,–,–,–,·,·,·

# Assay outcomes (PubChem BioAssay)
